Only some compounds are listed: those with a hit (about 1.3% of all), similar ones and a draw of the others.
beta cell repl: inducers of MIN6 beta-cell proliferation, primary screen, ATP luminescence, uHTS. MIN6 cells proliferation, ATPlite luminescence, 48 h; cells starved in 0.2% serum; 100% = growth in 10% serum. proliferation, % at 10 µM. hit rate 0.29% among 330,000;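 active = compounds whose signal lies at least 3.5 SD above the mean of all wells on their plate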;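 note: 0% = DMSO-treated cells in low-serum medium and 100% = 10% serum control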
UBC13 polyUb: UBC13 polyubiquitin chain formation inhibitors, primary screen, biochemical, TR-FRET, uHTS | Ubiquitin-conjugating enzyme E2 N (Homo sapiens), P61088 | inhibition, % at 20 µM | hit rate 0.47% among 330,000 | AID 485273, 2010; in the data active = inhibition above about 45%, passing the limit was not always enough; inconclusive = no clear call, values can overlap the other calls
Target sequence (P61088 whole entry, looked up): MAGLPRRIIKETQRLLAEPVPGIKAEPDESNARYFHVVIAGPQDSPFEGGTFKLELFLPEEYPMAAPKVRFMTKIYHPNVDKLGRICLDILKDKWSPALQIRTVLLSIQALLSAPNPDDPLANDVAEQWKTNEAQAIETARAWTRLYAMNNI
RAD54 branch: inhibitors of human RAD54 branch migration, primary screen, biochemical, fluorescence, single point; DNA repair and recombination protein RAD54-like (Homo sapiens), Q92698; RAD54 Holliday junction branch migration, FAM/BHQ fluorescence; inhibition, % at 10.4 µM; hit rate 0.14% among 360,000;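 active = mean normalized replicate activity at least 40 and at least half of replicates scoring 40 or more; inconclusive = only one of the two criteria met; inactive = mean below 40 and under half of replicates reaching 40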;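 note: 0% = median of neutral control wells and 100% = median of positive control wells; inhibitors cause a drop in the FAM fluorescence signal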
DNA FID counter: compounds displacing fluorescent DNA intercalator, primary screen, artefact control for HCV NS3 helicase inhibitor project, biochemical, FID fluorescence; hit rate 0.17% among 290,000; DNA fluorescent intercalator displacement; inhibition, % at 7.9 µM; in the data active = inhibition above about 37%;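 note: 0% = vehicle and 100% = reference compound; higher means more ethidium bromide displaced from hairpin DNA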
PREPL inh: PREPL enzyme inhibitors, primary screen, biochemical, fluorescence polarization; Prolyl endopeptidase-like (Homo sapiens), Q4J6C6; recombinant PREPL, fluorescence polarization activity-based probe; inhibition, % at 5.96 µM; hit rate 0.68% among 320,000; in the data active = inhibition above about 43%;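 note: 0% = enzyme with DMSO and 100% = wells lacking enzyme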
RAD52 inh: RAD52 DNA annealing inhibitors, primary screen, biochemical, FRET, single point, set 2; DNA repair protein RAD52 homolog (Homo sapiens), P43351; recombinant RAD52 DNA annealing, FRET fluorescence; inhibition, % at 18.7 µM; hit rate 0.46% among 360,000;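 active = every replicate showing at least 50% inhibition; inconclusive = mean inhibition at least 50% but not in every replicate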
Target sequence (P43351 whole entry, looked up): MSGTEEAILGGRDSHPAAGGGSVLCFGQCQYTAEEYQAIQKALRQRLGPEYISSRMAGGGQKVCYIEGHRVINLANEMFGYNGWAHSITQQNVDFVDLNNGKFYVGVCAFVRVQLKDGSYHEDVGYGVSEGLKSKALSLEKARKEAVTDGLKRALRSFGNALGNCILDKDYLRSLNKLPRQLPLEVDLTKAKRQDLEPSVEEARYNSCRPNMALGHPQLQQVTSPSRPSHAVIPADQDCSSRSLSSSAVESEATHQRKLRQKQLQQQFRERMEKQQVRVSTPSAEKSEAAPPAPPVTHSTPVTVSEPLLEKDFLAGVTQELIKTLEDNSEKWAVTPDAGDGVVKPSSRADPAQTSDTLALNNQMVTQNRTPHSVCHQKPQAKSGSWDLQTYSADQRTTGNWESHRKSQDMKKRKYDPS
DNA binding: DNA binding of candidate compounds, dose response, artefact control for RAD54 inhibitor project, biochemical, fluorescence polarization, cherry-pick. hit rate 8% among 460. AC50, µM (series often up to 35 µM), for the others: at the top dose activity change, negative = DNA binding. Acridine orange-DNA displacement, 20 min. shares compounds with RAD54 branch;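 active = signal drop giving an AC50 within twice the top valid tested concentration of each sample, actives reach about 35 µM in these data; inactive = activity opposite to expected, plus the rest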;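 note: polarization loss reports compound binding to salmon sperm DNA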
DNA binder FP: DNA-binding compounds via dye displacement, dose response, artefact control for RAD52 inhibitor project, biochemical, fluorescence polarization, cherry-pick; shares compounds with RAD52 inh; Salmon sperm DNA/acridine orange FP displacement; AC50, µM; hit rate 8% among 1,000; AID 652128, 2013;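 active = fitted half-maximal concentration for signal loss at or below twice the highest dose tested, in every separate run, actives reach about 64 µM in these data; inconclusive = runs disagree, or flat partial signal loss, or poor fit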
* marks the source's active call; other numbers are inactive results; i = inactive; ? = inconclusive; · = no result shown.

SMILES	beta cell repl	UBC13 polyUb	RAD54 branch	DNA FID counter	PREPL inh	RAD52 inh	DNA binder FP	others
COc1ccc2cc3[n+](cc2c1OC)CCc1cc2c(cc1-3)OCO2	-8.1	-35.8	72.4*	0.0	13.7	75.4*	i
CCOC(=O)N1CCN(C(=O)C(=O)Nc2sc3c(c2C(=O)O)CC(C)(C)OC3)CC1	-0.5	-7.2	4.3	-50.6	-4.0	-11.9	·
Oc1cccc(Nc2c3ccccc3nc3ccccc23)c1	-7.0	-63.4	57.3*	41.9*	35.6	81.8*	?	DNA binding=30µM*
NCCN1CCN(CCN)CC1	·	·	50.1*	9.8	·	·	·	DNA binding=-11.0%
Cc1ccc(S(=O)(=O)NCCCNS(=O)(=O)c2ccccc2[N+](=O)[O-])cc1	-1.6	-0.3	?	-6.6	1.4	0.6	·	DNA binding=-19.8%
C=CCn1c(C)cc(-c2csc(NC)n2)c1C	·	·	-23.2	-0.2	·	-25.9	·
Cc1cc(C)n2nc(SCc3cc(=O)oc4cc(C)c(C)cc34)nc2n1	1.9	0.9	·	-5.1	40.9	·	·
COc1ccc(OC)c2sc(N(CCN(C)C)C(=O)c3cc(Cl)sc3Cl)nc12	-0.7	10.3	·	3.7	7.3	51.0*	i
COC(=O)c1c(NC(=O)c2ccc(S(=O)(=O)N3CC(C)OC(C)C3)cc2)sc2c1CCN(C)C2 (stereo not given)	·	·	50.1*	·	·	51.2*	i	DNA binding=16.1%
c1ccc2[nH]c(NCCCN3CCOCC3)nc2c1	-3.3	-21.8	1.1	15.3	-9.5	·	·
COc1cc(Nc2c3ccccc3nc3ccccc23)cc(OC)c1OC	-4.9	-108.0	76.2*	33.4	29.7	55.1*	i	DNA binding=-13.2%
COc1ccc(-c2cc(NC=O)c3ncc(-c4cccc(C(=O)NCCN(C)C)c4)n3c2)cc1	·	·	68.9*	·	·	89.9*	i	DNA binding=16.6%
COc1ccc(CCNc2c3ccccc3nc3ccccc23)cc1OC	0.5	-3.1	100.4*	10.2	-36.9	83.4*	i	DNA binding=-12.5%
C[C@@H]1CN([C@@H](C)CO)C(=O)c2cccc(NC(=O)c3ccc(-c4nccs4)cc3)c2O[C@H]1CN(C)Cc1ccccc1	·	·	-13.3	·	·	9.3	·
Cc1ccc2nc3c(c(N)c2c1)CCN3C	-0.8	0.1	61.1*	42.5*	13.3	41.7	i	DNA binding=-9.8%
CN1CCN(c2nc(-c3ccco3)cc(C(F)(F)F)n2)CC1	1.1	-8.8	-2.7	-0.7	0.8	-10.3	·
Cc1ccc2c(=O)c(CN3CCCCCC3)c(C)[nH]c2c1C	2.1	0.9	-17.4	-6.6	8.4	44.0	i
C(#Cc1ccccc1)C[N+]1(CC#Cc2cccc3ccccc23)CCCC1	-6.2	22.6	·	29.3	-3.9	65.9*	i
COc1ccccc1NC(=S)NC12CN3CN(CN(C3)C1)C2	-3.2	0.4	·	2.9	-2.6	79.2*	i
Cc1nc2ccccc2c2oc(C(=O)NCCN3CCN(C)CC3)cc12	-1.3	-11.6	?	19.0	-2.9	20.3	·	DNA binding=-13.2%
CCOC(=O)CCc1c(C)nc(SCc2ccc(C(=O)O)cc2)c(C#N)c1C	-3.5	10.1	2.1	-31.4	-3.4	96.5*	i
COc1ccc(CCN2C(=O)c3cccc4cccc(c34)C2=O)cc1OC	3.9	7.7	-11.5	5.3	3.1	·	·
Cc1cc(N2CCN(C)CC2)nc2ccc(NC(=S)NCCCN3CCN(C)CC3)cc12	-1.9	3.3	77.5*	36.2	1.5	82.2*	i	DNA binding=-6.4%
CN(C)CC/C=C1\c2ccccc2Sc2cc(F)c(Cl)cc21	-4.1	30.6	·	·	-27.7	63.1*	i
Cc1ccc(-c2nc(Nc3ccc(O)cc3)c3ccccc3n2)cc1	-7.1	1.4	18.7	16.7	18.2	-5.8	·
SMILES	beta cell repl	UBC13 polyUb	RAD54 branch	DNA FID counter	PREPL inh	RAD52 inh	DNA binder FP	others
CCN1CCc2nc(N)sc2C1	-6.1	35.1	·	-1.3	-0.1	68.9*	i
COc1cccc(NC(=O)C[C@H]2CC[C@H]3[C@H](COc4ccc(NS(=O)(=O)c5cccc(F)c5)cc4C(=O)N3C)O2)c1	·	·	0.8	·	·	·	·
O=C(N/N=C/c1ccccn1)c1ccc(N/N=C/c2ccccn2)cc1	-6.0	-32.0	·	-19.6	32.4	-6.0	·
CC(=O)C1=C(O)C(=O)N(Cc2ccccc2)C1c1ccc(Cl)cc1 (stereo not given)	-0.5	4.0	-15.0	-33.2	-9.1	-3.2	·
Cc1cc(C)cc(OCC(O)CN2CCC(CN3C(=O)c4cccc5cccc(c45)C3=O)CC2)c1 (stereo not given)	-6.2	44.9	65.6*	·	17.1	95.5*	i	DNA binding=-14.6%
COc1ccc(Oc2nc(-c3ccncc3)nc3ccccc23)cc1	-3.0	5.4	-7.7	-3.5	10.1	-1.4	·
COc1ccc(C2NCCc3c2[nH]c2ccccc32)cc1COc1ccc(F)cc1 (stereo not given)	-6.0	47.3*	·	24.8	37.8	85.4*	i
C/C(=N\NC(=O)c1ccc(Cl)c(Cl)c1)c1ccccn1	-5.2	-3.1	-19.3	-16.6	·	-19.8	·
COc1ccc(NC(=O)N2C[C@H](O)COC[C@H]3O[C@H](CC(=O)N4CCCCC4)CC[C@@H]32)cc1	·	·	0.7	·	·	-5.4	·
CC(=O)N1CCN(C2c3cccc4cccc(c34)C2NS(=O)(=O)c2ccccc2)CC1 (stereo not given)	-1.5	0.5	-6.5	-28.7	16.9	·	·
CO[C@@H]1CN(C)C(=O)c2ccc(NS(=O)(=O)c3ccccc3)cc2OC[C@@H](C)N(C)C[C@@H]1C	·	·	-3.4	·	·	2.3	·
CC(=O)Nc1cccc(Oc2ncnc3scc(-c4ccccc4)c23)c1	1.8	3.2	-12.2	-25.8	-0.9	·	·
OCCN1CCN(c2ncnc3sc(-c4ccccc4)cc23)CC1	1.2	-12.0	?	6.0	-115.2	42.4	·	DNA binding=-21.2%
COc1cccc(CNC(=O)C[C@@H]2C=C[C@H](NS(=O)(=O)c3ccccc3OC)[C@H](CO)O2)c1	·	·	1.9	·	·	-2.6	·
O=C1c2ccccc2C(=O)c2c(NCCCN(CCO)CCO)cccc21	1.6	-416.5	·	89.0*	·	93.1*	4.26µM*
Cc1ccccc1C(=O)Nc1c(C(=O)N(CCN(C)C)Cc2ccco2)oc2ccccc12	-3.8	9.4	1.8	20.0	4.6	-16.0	·
O=C(C[n+]1ccc2ccccc2c1)c1ccc2ccc3ccccc3c2c1	·	·	·	·	·	89.9*	i
CN(C)CCNC(=O)c1cccc(-c2cnc3c(NC=O)cc(-c4ccc(F)cc4)cn23)c1	·	·	54.8*	·	·	92.2*	i	DNA binding=1.1%
O=C(CSc1nc2ccccc2[nH]1)Nc1nc(-c2cccc(Br)c2)cs1	-5.6	14.6	·	3.5	-55.2	-31.9	·
CCN(CC)CCCN(C(=O)c1ccco1)c1nc(-c2ccc(Cl)cc2)cs1	-5.1	16.1	58.9*	27.2	-93.9	78.9*	i	DNA binding=6.3%

Screening data as filed in PubChem.
